From PubChem BioAssay
A selection: hits, their analogues and other compounds. The true share with any hit is near 4.3%.
FGF22 binding = FGF22 (human) thermal shift binding | Q9HCT0 | recombinant FGF22 thermal shift, SYPRO orange fluorescence; percent of sucrose octasulfate shift, DMSO zero | 1.5% of 340,000 active | AID 651658 | activity (Tm shift, normalised), % at 9.99 µM;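 active = mean Tm shift, scaled 0 neutral to 100 positive control, at about 1.3% or above, every replicate too, limit read from the data; inconclusive = no clear call, values can overlap the other calls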
SMARCA2 act = SMARCA2 function activation, primary screen. 1% of 370,000 active. activation, % at 9.1 µM. MG213 cells, MMTV-luciferase reporter, dexamethasone, overnight; in the data active = activation above about 7.8%;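 note: 0% = vehicle wells and 100% = reference activator wells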
MITF act = increases MITF-driven TRPM1 promoter luciferase signal | SK-MEL-5 TRPM1-promoter luciferase, 24 h; % of positive control, neutral wells = 0 | activation, % at 12.5 µM | 0.75% of 300,000 active;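 active = mean activation of at least 80% with every replicate also reaching 80%; inconclusive = mean reaches 80% but some replicate falls short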;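 note: 0% = neutral control wells and 100% = parthenolide positive control wells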
Wnt act = activators of Wnt/beta-catenin signaling; activation, % at 9.35 µM; 1.2% of 300,000 active; Wnt/beta-catenin reporter cell assay, activator, plate reader; in the data active = activation above about 30%, passing the limit was not always enough; inconclusive = no clear call, values can overlap the other calls;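 note: 0% = neutral control wells and 100% = positive control wells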
AF4-AF9 inh = inhibitors of human MLL-AF4/AF9 interaction; P42568; AlphaScreen, biotin-AF4 peptide binding to FLAG-AF9; inhibition, % at 10 µM; 0.47% of 350,000 active;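 active = every replicate reaching a set inhibition limit, whatever the replicate mean, cut at about 25% in these data; inconclusive = mean inhibition reaches that limit but some replicates miss it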;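 note: 0% = plate neutral control median and 100% = total signal loss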
Target sequence (P42568 whole entry, looked up): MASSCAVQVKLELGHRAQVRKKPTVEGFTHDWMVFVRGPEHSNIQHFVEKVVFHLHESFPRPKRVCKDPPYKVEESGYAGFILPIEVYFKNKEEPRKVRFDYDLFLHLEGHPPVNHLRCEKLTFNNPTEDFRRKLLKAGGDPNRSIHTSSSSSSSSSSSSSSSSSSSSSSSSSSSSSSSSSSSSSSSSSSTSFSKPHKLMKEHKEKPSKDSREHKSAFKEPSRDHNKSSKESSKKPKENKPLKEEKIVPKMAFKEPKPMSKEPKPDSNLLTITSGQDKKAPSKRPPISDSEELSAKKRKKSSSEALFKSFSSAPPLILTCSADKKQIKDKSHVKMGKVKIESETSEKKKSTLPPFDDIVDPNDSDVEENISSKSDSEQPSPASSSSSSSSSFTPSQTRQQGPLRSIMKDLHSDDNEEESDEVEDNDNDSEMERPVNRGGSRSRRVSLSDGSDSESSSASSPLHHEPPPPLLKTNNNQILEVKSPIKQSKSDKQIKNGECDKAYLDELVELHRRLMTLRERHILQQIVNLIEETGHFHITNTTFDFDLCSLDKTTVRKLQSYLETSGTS
esBAF inh = SWI/SNF esBAF complex inhibition; 2% of 350,000 active; mouse ES cells, Bmi1-luciferase knock-in reporter, 24 h; 100% = twice the neutral-well signal; reporter increase, % at 12.5 µM; in the data active = activation above about 40%; inconclusive = no clear call, values can overlap the other calls;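 note: 0% = median of the plate's neutral control wells and 100% = double that signal; a rise in the Bmi1 reporter signal indicates esBAF inhibition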
* hit, by the source's call; ? = inconclusive; nt = no result shown.

SMILES	FGF22 binding	SMARCA2 act	MITF act	Wnt act	AF4-AF9 inh	esBAF inh
Cc1noc(C)c1NC(=O)Nc1ccc2c(c1)C(=O)N([C@H](C)CO)C[C@H](C)[C@H](CN(C)CC1CC1)OCCCC[C@H](C)O2	0.0	nt	nt	nt	-4.5	1.1
C[C@@H]1CN([C@H](C)CO)C(=O)c2cc(C#C[C@@H](C)O)cnc2O[C@H]1CN(C)C(=O)Cc1ccncc1	-0.2	nt	nt	nt	-3.2	-3.3
C/C(=N\Nc1nc2ccccc2s1)c1cccs1	-0.5	3.0	-11.9	?	12.6	-38.0
Cc1cccnc1NC(=O)Nc1ccc(F)cc1	nt	2.9	40.0	0.2	nt	51.2*
Cc1ccc(CNc2ccc(N3CCOCC3)cc2)cc1	0.1	-2.1	11.4	0.1	18.1	64.3*
Cc1nc2ccc(N=NC3=C(O)CC(C)(C)CC3=O)cc2s1	nt	1.3	43.4	17.6	nt	49.2*
COc1cc(Cl)c(C)cc1NC(=O)c1ccc2c(c1)OCO2	0.1	1.1	nt	1.5	5.3	46.1*
COCCN1CCN(Cc2cn(C)nc2-c2ccc(Oc3ccccc3)cc2)CC1	-0.1	-5.7	3.5	-0.5	-0.2	-1.9
O=C(CCN1C(=O)c2cccc3cccc(c23)C1=O)Nc1ccccc1	43.2*	7.9*	-2.5	-0.7	-1.0	-1.2
CC1=Cc2ccccc2C(C#N)N1C(=O)c1ccccc1 (stereo not drawn)	43.9*	-4.8	7.5	-0.5	-1.5	-2.4
Cc1cnc(NC(=O)CSc2ccc(Cl)cc2)s1	nt	-4.4	19.2	-3.3	nt	1.2
O=C(O)c1ccc(N/N=C/C(Br)=C/c2ccccc2)cc1	0.3	-0.4	60.4	27.0	7.6	74.3*
C[C@H](O)C#Cc1ccc2c(c1)O[C@H](CN(C)Cc1ccccn1)[C@@H](C)CN([C@H](C)CO)S2(=O)=O	0.0	nt	nt	nt	1.2	2.8
CCCC(=O)N1CCCC1(C)C(=O)Nc1ccc(-n2cccc2)cc1 (stereo not drawn)	0.1	-2.0	nt	-0.1	6.1	-3.1
Cc1cnc(NC(=O)c2ccc3ncsc3c2)s1	-0.1	4.1	47.4	48.4*	14.0	nt
Cc1noc(C)c1NC(=O)N(C)C[C@@H]1Oc2ccc(NS(=O)(=O)c3ccc(F)cc3)cc2CC(=O)N([C@H](C)CO)C[C@@H]1C	0.1	nt	nt	nt	-0.9	2.1
O=C(c1cccnc1Cl)N1CCOCC1	43.6*	-1.2	6.2	-0.1	-15.3	nt
Cc1ccc2c(COC(=O)c3ccccc3Cl)cc(=O)oc2c1	-0.2	2.6	180.8*	12.5	-1.4	70.9*
COc1ccc(CNC(=S)Nc2ccc(F)c(Cl)c2)cc1	1.7*	-2.0	5.5	-0.1	-0.6	nt
N#C/C(=C\c1ccc[nH]1)C(=O)Nc1ccccc1Cl	0.0	1.2	-1.6	23.9	-3.3	27.9
Clc1cccc(Cc2c(-c3ccco3)nc3ccc(Cl)cn23)c1	1.7*	6.9	nt	-3.8	-0.3	-3.1
Cc1cc(C(=O)CSc2nncs2)c(C)n1-c1ccc2c(c1)OCO2	nt	-0.4	71.3	nt	nt	80.4*
O=C(CN1C(=O)NC(Cc2c[nH]c3ccccc23)C1=O)Nc1ccccc1Br (stereo not drawn)	0.0	-1.2	-15.3	-1.2	-2.0	-1.8
C[C@@H]1CCCCO[C@H](CN(C)C(=O)NC2CCCCC2)[C@H](C)CN([C@@H](C)CO)C(=O)c2cc(NS(=O)(=O)c3ccc(Cl)cc3)ccc2O1	-0.1	nt	nt	nt	-3.8	1.5
CCc1c(C)nc(Nc2nc(C)c3ccc(OC)cc3n2)[nH]c1=O	0.3	-0.1	53.2	5.7	-51.4	23.2
SMILES	FGF22 binding	SMARCA2 act	MITF act	Wnt act	AF4-AF9 inh	esBAF inh
COc1ccccc1N(CC(=O)N(CC(C)C)CC(C)C)S(=O)(=O)c1cccs1	42.9*	3.1	-8.1	-0.7	-1.4	-6.3
O=C(C[C@@H]1C=C[C@H](NC(=O)Nc2ccccc2F)[C@@H](CO)O1)NCc1ccc(Cl)cc1	0.3	nt	nt	nt	-1.8	-4.7
COc1ccc(Nc2nc(-c3cccnc3)cs2)c(OC)c1	0.2	1.6	57.2	2.7	10.2	56.7*
NNC(=O)C1CCCN1S(=O)(=O)c1ccc(Cl)cc1 (stereo not drawn)	43.1*	-1.6	0.2	2.0	-1.3	2.5
COc1ccc(Br)c(C(=O)OCc2cc(=O)oc3cc(C)ccc23)c1	-0.2	-0.6	61.8	-3.6	0.3	23.7
Cc1ccc(OCCNC(=O)C2CC(=O)N(Cc3ccccc3)C2)cc1 (stereo not drawn)	0.0	-2.5	-2.5	0.8	0.7	-2.5
CCOC(=O)c1ccc(N2Cc3ccccc3C2)cc1O	0.2	1.3	106.0*	7.7	-6.5	29.7
COc1ccc(/C(N)=N/OC(=O)CSc2ccccc2)cc1OC	nt	2.5	55.0	44.6*	nt	?
O=C(C[C@@H]1CC[C@H](NS(=O)(=O)c2ccccc2)[C@@H](CO)O1)NCc1ccccc1F	-0.2	nt	nt	nt	-1.3	1.6
Cc1ccc2cc(/C=N/NC(=O)c3ccc(F)cc3)c(Cl)nc2c1	0.0	-2.7	3.5	-0.5	-1.2	nt
Cc1ccsc1/C=N/Nc1nc2ccccc2s1	nt	0.1	39.4	61.0*	10.6	nt
CC(=O)N(C)C[C@H]1Oc2ncc(C#Cc3ccccc3)cc2C(=O)N([C@@H](C)CO)C[C@H]1C	-0.1	nt	nt	nt	-3.7	-1.5
CN(c1ccccc1)S(=O)(=O)c1cccc(NC(=O)c2cccc(C#N)c2)c1	0.2	-1.8	-6.3	-6.9	-2.6	6.2
Cc1cccc(C)c1NC(=O)CN(C)C(=O)c1ccc(COc2ccccc2)cc1	0.3	-0.6	26.1	2.7	1.7	43.3*
CC(NC(=O)COC(=O)c1cc(Cl)nc(Cl)c1)c1ccccc1 (stereo not drawn)	43.4*	-4.3	-6.3	0.3	0.7	-1.7
O=C(C[C@H]1C[C@H]2c3cc(NS(=O)(=O)c4ccc(F)cc4)ccc3O[C@H]2[C@@H](CO)O1)NCc1ccccn1	-0.4	nt	nt	nt	-0.4	-0.3
CCOc1ccc(NC(=O)C(=S)NC2CCCCC2)cc1	42.5	-1.3	136.2*	-1.1	-3.7	nt
Cc1cccc(-c2noc(Cc3ccccc3)n2)c1	nt	4.8	?	19.4	nt	102.9*
C=CCc1ccc(OCCCCN2CC(C)CC(C)C2)c(OC)c1 (stereo not drawn)	0.0	-4.9	20.6	1.3	8.3	-1.4
C=CCc1cccc2cc(C(=O)Nc3ccccc3C(=O)O)c(=O)oc12	43.1*	-4.4	-17.3	0.8	-2.5	nt
Cc1ccccc1/C=C\c1nc2ccccc2c(=O)[nH]1	0.1	3.8	25.4	23.7	-2.8	nt
O=C(CCCC(=O)c1ccc(F)cc1)c1ccc(F)cc1	-0.3	2.2	131.1*	37.3*	-6.2	54.7*
